Drawing on PubChem BioAssay AID504734 (The Scripps Research Institute Molecular Screening Center, 2011), this text covers inhibition for 25 molecules.

The whole screen tested about 340,000 compounds, of which about 730 (0.21%) were called active. What follows is part of a selection rich in actives, with near analogues and random picks from the rest. Values without a mark were called inactive.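 The calls were made as follows: active = inhibition above the mean over all tested compounds plus 3 SD (cut at about 21% in these data); inactive = the rest.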

In this assay the target is Toll-like receptor 9 (Homo sapiens) + Myeloid differentiation primary response protein MyD88 (Homo sapiens) (UniProt Q9NR96+Q99836). The assay is described as follows: inhibitors of TLR9-MyD88 association in cells, primary screen, cell-based, CHO, BLA complementation, fluorescence (AID 504734).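 Also: 0% = DMSO only wells and 100% = clavulanate BLA inhibitor control wells.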 Particulars: CHO BLA complementation TLR9-MyD88, CCF4 FRET ratio; at 4.98 µM; hits give high values.
Sequence of Toll-like receptor 9 (Homo sapiens) + Myeloid differentiation primary response protein MyD88 (Homo sapiens) (Q99836 whole entry, looked up): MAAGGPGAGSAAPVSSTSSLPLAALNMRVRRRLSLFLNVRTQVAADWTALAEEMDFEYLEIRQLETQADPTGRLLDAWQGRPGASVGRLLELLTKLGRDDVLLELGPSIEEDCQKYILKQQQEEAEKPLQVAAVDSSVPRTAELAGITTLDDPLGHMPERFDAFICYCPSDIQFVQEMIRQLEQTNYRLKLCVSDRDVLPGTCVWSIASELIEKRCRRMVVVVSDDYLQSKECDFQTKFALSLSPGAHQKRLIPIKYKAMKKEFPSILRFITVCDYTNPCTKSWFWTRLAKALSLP
Sequence of Toll-like receptor 9 (Homo sapiens) + Myeloid differentiation primary response protein MyD88 (Homo sapiens) (Q9NR96 whole entry, looked up): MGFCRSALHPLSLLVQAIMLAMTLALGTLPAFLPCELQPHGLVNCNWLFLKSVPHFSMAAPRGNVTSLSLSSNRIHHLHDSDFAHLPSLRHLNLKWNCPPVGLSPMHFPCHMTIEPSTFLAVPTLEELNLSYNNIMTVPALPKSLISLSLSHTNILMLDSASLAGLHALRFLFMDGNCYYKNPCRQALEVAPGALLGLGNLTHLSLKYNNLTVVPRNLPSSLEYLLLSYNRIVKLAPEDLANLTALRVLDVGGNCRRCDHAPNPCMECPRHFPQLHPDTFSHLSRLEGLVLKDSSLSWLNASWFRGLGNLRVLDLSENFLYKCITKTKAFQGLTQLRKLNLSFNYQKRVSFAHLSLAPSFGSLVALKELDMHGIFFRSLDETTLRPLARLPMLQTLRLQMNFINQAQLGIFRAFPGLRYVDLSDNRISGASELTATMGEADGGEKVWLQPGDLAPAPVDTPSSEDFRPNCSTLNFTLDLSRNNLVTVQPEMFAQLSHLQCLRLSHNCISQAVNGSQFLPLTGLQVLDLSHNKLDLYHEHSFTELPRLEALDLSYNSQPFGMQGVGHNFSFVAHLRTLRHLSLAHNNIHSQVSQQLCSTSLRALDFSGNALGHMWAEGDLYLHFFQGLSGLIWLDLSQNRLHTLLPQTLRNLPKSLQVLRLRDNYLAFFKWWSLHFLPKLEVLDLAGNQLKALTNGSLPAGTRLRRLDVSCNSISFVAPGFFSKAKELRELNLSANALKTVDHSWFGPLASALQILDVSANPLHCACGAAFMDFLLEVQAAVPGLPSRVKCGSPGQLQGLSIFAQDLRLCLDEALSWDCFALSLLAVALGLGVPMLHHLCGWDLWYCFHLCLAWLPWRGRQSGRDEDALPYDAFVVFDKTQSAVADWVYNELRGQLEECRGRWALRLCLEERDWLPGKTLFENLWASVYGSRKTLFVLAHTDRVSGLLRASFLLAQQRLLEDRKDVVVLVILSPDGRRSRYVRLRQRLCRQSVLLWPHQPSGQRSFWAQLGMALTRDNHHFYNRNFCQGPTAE
With `Cc1noc(C)c1NC(=O)N(C)C[C@@H]1Oc2cc(Br)ccc2S(=O)(=O)N([C@@H](C)CO)C[C@H]1C`, the inhibition – broadly, the change of the read-out against control, counted positive when it falls – was 6.19%.

For the molecule `OCCNc1nc(Nc2ccc(Cl)c(Cl)c2)nc2ccccc12`, the inhibition was -0.91%. Under `CCOc1cccc(=O)c2c(C)n(CC3CCCO3)c(C)c12` (stereo not given) stands 1.31%. On to `NC(=S)NN=Cc1ccc(OC(=O)COc2cc(Cl)c(Cl)cc2Cl)cn1`, for which the inhibition is 12.2%. Under `COc1ccccc1CSc1ncc(-c2ccc([N+](=O)[O-])cc2)[nH]1` stands 21.5% (active). In the case of `CN=c1scc(-c2cc(OC)ccc2OC)n1/N=C/c1c(C)[nH]c2ccccc12` it was 6.42%; in that of `Cc1sc2ncnc(SCC(=O)NC3CCS(=O)(=O)C3)c2c1C` (stereo not given), -4.28%.

With `Cc1nc2cc(NC(=O)Nc3cccc(F)c3)ccc2n1C`, the inhibition was 4.9%. In the case of `O=C(C[C@H]1C[C@H]2c3cc(NS(=O)(=O)c4ccc(F)cc4)ccc3O[C@H]2[C@H](CO)O1)NCc1cc(F)ccc1F` it was -5.81%. In the case of `Cc1cc2c3ccccc3[nH]c(=O)n2n1` it was 1.06%; in that of `O=C1CCC(=O)N1CCC(=O)N(C(=O)NC1CCCCC1)C1CCCCC1`, 4%. As to `O=C(c1c(Cl)nc2sccn12)N1CCCc2ccccc21`, the inhibition was -2.96%. In the case of `Cc1ccc(C(=O)N2CCCc3ccccc32)c(Cl)c1` it was -5.91%; in that of `COc1ccc(N)cc1NC(=O)CN1CCOCC1`, 3.79%; in that of `C[n+]1ccc(C(=O)NCc2ccccc2)cc1`, -10.2%. Under `O=C1NC(=O)C2C1C(c1ccc([N+](=O)[O-])cc1)=NN2Cc1ccccc1` (stereo not given) stands 27.8% (active). Under `CCN(CC)C(=O)c1sc2nc(-c3ccccc3)ccc2c1N` stands 1.41%; under `CC1(C)CN(Cc2cccnc2)C(=O)[C@H]1CC(=O)Nc1ccc(Br)cc1`, -3.44%; under `Cc1nnc(SC(C)C(=O)c2c[nH]c3ccccc23)n1C1CC1` (stereo not given), -9.37%. As to `Nc1cc(=O)c2[nH]cnc2[nH]1`, the inhibition was 2.53%.

With `CCN(CC)CCCC(C)n1c2nc(=O)[nH]c(=O)c-2nc2cc(Cl)ccc21` (stereo not given), the inhibition was 22.6% (active).

Turning to `C=CCN1CCN(c2ccncc2S(=O)(=O)N2CCN(C)CC2)CC1`, the inhibition is 9.55%. For the molecule `CN(O)C(=S)c1ccccc1`, the inhibition is 21.8% (active). Under `CN1CCN(c2ccc(NC(=O)c3ccc4c(c3)[nH]c(=O)n4Cc3ccc(F)cc3)cc2)CC1` stands 5.07%; under `Cc1ccc(S(=O)(=O)N2CCOCC2)cc1NC(=O)c1ccncc1`, -10.3%.
